Assay results as given in PubChem BioAssay (NCATS).
Inconclusive results are not listed. Active and inactive are the calls of the source. The call rests on the fitted dose curve; in most records, active means well fitted curve in the direction sought with a large enough effect; inconclusive means small, poorly fitted or top-dose-only effect, or another doubt; inactive means no such curve, though single readings can be large; an effect the other way counts as inactive or inconclusive.

How the values were obtained:
[1] = target: ATP-dependent 6-phosphofructokinase (Trypanosoma brucei brucei) (UniProt O15648); assay: qHTS Assay to Find Inhibitors of T. brucei phosphofructokinase: hit validation (AID 492961); further: potency means the concentration at half of the fitted maximal effect
Method in brief: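 In this biochemical qHTS validation, titrated compounds were tested against 1.25 nM PFK with 0.1 mM ATP and 0.5 mM F6P. Percent activity came from controls lacking or containing enzyme.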

[2] = target: Luciferin 4-monooxygenase (Photinus pyralis) (UniProt P08659); assay: Biochemical firefly luciferase enzyme assay for NPC (AID 624030);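 further: purified P. pyralis luciferase at 10 nM with luciferin and ATP substrate; 0% = DMSO and -100% = full luciferase inhibition by PTC124 control; nearly all actives have a fitted effect of over 70% in size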
Method in brief: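 Direct inhibition of firefly luciferase enzyme (10 nM final, 50 mM Tris Acetate) assessed by luminescence within 5 minutes. Percent activity scaled between DMSO and PTC124 positive control, with concentration-effect curves classified by fit quality and response.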

[3] = qHTS profiling for inhibitors of Plasmodium falciparum proliferation (AID 504749); further: potency means the concentration at half of the fitted maximal effect;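 on activity, negative = inhibition: 0% = DMSO vehicle and full inhibition = artemisinin control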; on all read-outs here: nearly all actives have a fitted effect of over 60% in size; details: P. falciparum in erythrocytes, SYBR Green DNA, 72 h; for activity, negative = inhibition: at 28.7 µM (top of the series)
Method in brief: (§1)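 Infected RBCs, 0.3% parasitemia/2.5% Hct final; cpd 72 h, 37 C, 5% CO2; lysis buffer with saponin/triton/SYBR Green I, o/n RT dark; FI 485/535; norm. to artemisinin (0.29 uM) and DMSO.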

CP192 = assay: as above; details: P. falciparum in erythrocytes, SYBR Green DNA, 72 h; series mostly up to 28.7 µM
Method in brief: as §1

CP201 = assay: as above; details: P. falciparum in erythrocytes, SYBR Green DNA, 72 h; series mostly up to 28.7 µM
Method in brief: as §1

CP203 = assay: as above; details: P. falciparum in erythrocytes, SYBR Green DNA, 72 h; series mostly up to 28.7 µM
Method in brief: as §1

CP211 = assay: as above; details: P. falciparum in erythrocytes, SYBR Green DNA, 72 h; series mostly up to 28.7 µM
Method in brief: as §1

CP262 = assay: as above; details: P. falciparum in erythrocytes, SYBR Green DNA, 72 h; series mostly up to 28.7 µM
Method in brief: as §1

CP269 = assay: as above; details: P. falciparum in erythrocytes, SYBR Green DNA, 72 h; series mostly up to 28.7 µM
Method in brief: as §1

CP315 = assay: as above; details: P. falciparum in erythrocytes, SYBR Green DNA, 72 h; series mostly up to 28.7 µM
Method in brief: as §1

CP325 = assay: as above; details: P. falciparum in erythrocytes, SYBR Green DNA, 72 h; series mostly up to 28.7 µM
Method in brief: as §1

CP329 = assay: as above; details: P. falciparum in erythrocytes, SYBR Green DNA, 72 h; series mostly up to 28.7 µM
Method in brief: as §1

Dd2 = assay: as above; details: P. falciparum in erythrocytes, SYBR Green DNA, 72 h; series mostly up to 28.7 µM
Method in brief: as §1

ECU = assay: as above; details: P. falciparum in erythrocytes, SYBR Green DNA, 72 h; series mostly up to 28.7 µM
Method in brief: as §1

FAB9 = assay: as above; details: P. falciparum in erythrocytes, SYBR Green DNA, 72 h; series mostly up to 28.7 µM
Method in brief: as §1

PC49 = assay: as above; details: P. falciparum in erythrocytes, SYBR Green DNA, 72 h; series mostly up to 28.7 µM
Method in brief: as §1

[4] = qHTS for Inhibitors of Plasmodium falciparum (DD2) proliferation (AID 504314); further: potency means the concentration at half of the fitted maximal effect;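 on activity, negative = inhibition: parasite DNA measured by SYBR Green fluorescence after red cell lysis; plate controls were DMSO vehicle for no effect and artemisinin wells for full effect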
Method in brief: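 Erythrocytes infected with P. falciparum (0.3% parasitemia, 2.5% hematocrit final) were incubated with compounds for 72 h at 37C, 5% CO2. Parasite DNA was detected by SYBR Green I fluorescence after saponin/Triton lysis, normalized to artemisinin (0.29 uM) and DMSO controls.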

[5] = qHTS for Inhibitors of Plasmodium falciparum (GB4) proliferation (AID 504315); further: nearly all actives have a fitted effect of over 50% in size; further: potency means the concentration at half of the fitted maximal effect
Method in brief: (§2)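 Erythrocytes infected with P. falciparum line (0.3% parasitemia, 2.5% hematocrit final) incubated with compounds 72 h at 37 °C, 5% CO2; SYBR Green lysis buffer added, fluorescence read next day. Normalized to 0.29 uM artemisinin and DMSO.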

[6] = qHTS for Inhibitors of Plasmodium falciparum (7G8) proliferation (AID 504316); further: potency means the concentration at half of the fitted maximal effect; nearly all actives have a fitted effect of over 65% in size
Method in brief: as §2

Chain of ATP-dependent 6-phosphofructokinase (Trypanosoma brucei brucei) (O15648 whole entry, looked up): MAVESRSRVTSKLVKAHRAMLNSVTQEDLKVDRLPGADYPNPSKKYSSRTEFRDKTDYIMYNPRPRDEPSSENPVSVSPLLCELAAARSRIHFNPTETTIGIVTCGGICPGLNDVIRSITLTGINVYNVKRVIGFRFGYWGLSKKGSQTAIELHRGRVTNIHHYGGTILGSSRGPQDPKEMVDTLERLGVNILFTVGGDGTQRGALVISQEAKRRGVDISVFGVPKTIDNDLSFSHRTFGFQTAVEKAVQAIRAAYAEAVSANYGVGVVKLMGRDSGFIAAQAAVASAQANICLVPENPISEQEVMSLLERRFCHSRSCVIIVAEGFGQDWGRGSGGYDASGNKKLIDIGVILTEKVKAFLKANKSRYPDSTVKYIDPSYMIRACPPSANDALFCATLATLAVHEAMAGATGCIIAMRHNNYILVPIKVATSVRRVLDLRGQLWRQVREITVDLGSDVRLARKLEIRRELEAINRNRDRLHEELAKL
Chain of Luciferin 4-monooxygenase (Photinus pyralis) (P08659 whole entry, looked up): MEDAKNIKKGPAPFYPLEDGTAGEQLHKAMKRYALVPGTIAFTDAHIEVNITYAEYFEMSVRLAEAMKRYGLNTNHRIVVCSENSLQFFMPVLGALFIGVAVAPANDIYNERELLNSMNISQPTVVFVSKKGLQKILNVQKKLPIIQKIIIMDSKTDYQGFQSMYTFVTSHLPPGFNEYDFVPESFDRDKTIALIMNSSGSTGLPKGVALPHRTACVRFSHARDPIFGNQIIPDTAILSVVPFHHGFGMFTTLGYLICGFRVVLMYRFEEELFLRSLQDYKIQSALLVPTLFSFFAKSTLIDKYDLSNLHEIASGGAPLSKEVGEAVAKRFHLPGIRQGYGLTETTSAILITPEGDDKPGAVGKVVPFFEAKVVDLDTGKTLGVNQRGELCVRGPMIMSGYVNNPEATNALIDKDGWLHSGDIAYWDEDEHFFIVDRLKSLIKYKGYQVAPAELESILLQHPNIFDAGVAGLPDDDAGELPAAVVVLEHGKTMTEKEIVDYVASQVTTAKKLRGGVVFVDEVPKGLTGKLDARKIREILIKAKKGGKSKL

C=C1/C(=C\C=C2/CCC[C@]3(C)[C@@H]([C@H](C)/C=C/[C@@H](O)C4CC4)CC[C@@H]23)C[C@@H](O)C[C@@H]1O
inactive: Potency [1] | Potency [2] | activity, negative = inhibition ([3]; parasite line A) -4.72% | activity, negative = inhibition ([3]; parasite line B) -23.6% | Potency (CP192) | Potency (CP201) | Potency (CP203) | Potency (CP211) | Potency (CP262) | Potency (CP269) | Potency (CP315) | Potency (CP325) | Potency (CP329) | Potency (Dd2) | Potency (ECU) | Potency (FAB9) | Potency (PC49)

Oc1cc2cc(CCN3CCN(c4nsc5ccccc45)CC3)c(Cl)cc2[nH]1
inactive: Potency [1] | Potency [2] | activity, negative = inhibition ([3]; parasite line B) -29.2% | Potency (CP192) | Potency (CP201) | Potency (CP203) | Potency (CP211) | Potency (CP262) | Potency (CP269) | Potency (CP315) | Potency (CP325) | Potency (CP329) | Potency (Dd2) | Potency (ECU) | Potency (FAB9) | Potency (PC49)

CN(C)CC[C@@](O)(c1ccccc1)c1ccccc1Cl
inactive: Potency [1] | Potency [2] | activity, negative = inhibition ([3]; parasite line A) -12.9% | Potency (CP262) | Potency (FAB9)
active: Potency (CP269) 12 µM | Potency (CP325) 7.57 µM | Potency (Dd2) 2 µM | Potency (ECU) 7.94 µM

CCCCc1nc2c(c3c1C[C@H](C)OC3)CN(C(=O)N[C@H](C(=O)OC)C(C)C)CC2
inactive: Potency [4] | Potency [5]
active: Potency [6] 1.35 µM

C=C1CC[C@H](O)C/C1=C/C=C1\CCC[C@]2(C)[C@@H]([C@H](C)CCCC(C)(C)O)CC[C@@H]12
inactive: Potency [1] | Potency [2] | Potency (CP192) | Potency (CP201) | Potency (CP203) | Potency (CP211) | Potency (CP262) | Potency (CP269) | Potency (CP315) | Potency (CP325) | Potency (CP329) | Potency (FAB9)
active: Potency ([3]; parasite line B) 11.2 µM | Potency (Dd2) 12.6 µM | Potency (ECU) 12.6 µM

COC(=O)C1=C(C(=O)OC)[C@@H]2Nc3ccccc3[C@@]23C[C@@H](C(=O)OC)N(S(=O)(=O)c2ccc([N+](=O)[O-])cc2)C3=N1
inactive: Potency [4]

C[C@@H]1CC[C@H]2C(=O)N(Cc3ccc(Cl)cc3)C[C@H](O)CN2[C@@H]1c1ccc(Br)cc1
active: Potency [4] 1.69 µM

CC[C@H]1OC(=O)[C@H](C)C(=O)[C@H](C)[C@@H](OC2O[C@H](C)C[C@H](N(C)C)[C@@H]2O)[C@@](C)(OC)C[C@@H](C)C(=O)[C@@H](C)C2N(CCCCn3cnc(-c4cccnc4)c3)C(=O)O[C@@]21C (stereo partly specified)
inactive: Potency [1] | Potency [2] | activity, negative = inhibition ([3]; parasite line A) -28.5% | Potency (CP192) | Potency (CP201) | Potency (CP203) | Potency (CP211) | Potency (CP262) | Potency (CP269) | Potency (CP315) | Potency (CP325) | Potency (CP329) | Potency (FAB9) | Potency (PC49)
active: Potency (ECU) 10 µM

Cc1ccc(S(=O)(=O)N2CCc3nc(COc4ccccc4)c4c(c3C2)CO[C@@H](C)C4)cc1
inactive: Potency [4]

COC(=O)C1=C(C(=O)OC)[C@@H]2Nc3ccccc3[C@@]23C[C@@H](C(=O)OC)N(C(=O)CC(C)C)C3=N1
inactive: Potency [4]

CC#CCN1c2ccccc2[C@]23C[C@@H](C(=O)OC)N(S(=O)(=O)c4ccc(OC)cc4)C2=NC(C(=O)OC)=C(C(=O)OC)[C@H]13
inactive: Potency [4]

O=C(O)c1ccccc1-c1c2ccc(=O)cc-2oc2cc(O)ccc12
inactive: Potency [1] | Potency [2] | Potency (CP203) | Potency (CP269) | Potency (CP315) | Potency (CP329)

COC(=O)C1=C(C(=O)OC)[C@@H]2Nc3ccccc3[C@@]23C[C@@H](C(=O)OC)N(S(=O)(=O)c2ccc(Br)cc2)C3=N1
inactive: Potency [4]
active: Potency [5] 1.9 µM

COC(=O)C1=C(C(=O)OC)[C@@H]2N(C)c3ccccc3[C@@]23C[C@@H](C(=O)OC)N(S(=O)(=O)c2ccc(C(F)(F)F)cc2)C3=N1
active: Potency [5] 2.13 µM
inactive: Potency [4]

NC(C(=O)O)C(O)c1ccc(O)c(O)c1 (stereo unspecified)
active: Potency [1] 4.47 µM | Potency ([3]; parasite line A) 14.1 µM
inactive: Potency (CP315) | Potency (PC49)

C[C@H]1Cc2c(COc3ccccc3)nc3c(c2CO1)CN(C(=O)c1ccco1)CC3
inactive: Potency [4]

C=C1N[C@]2(C(=O)COC(C)=O)[C@@H](C[C@H]3[C@@H]4CCC5=CC(=O)C=C[C@]5(C)[C@H]4[C@@H](O)C[C@@]32C)O1
inactive: Potency [1] | Potency [2] | activity, negative = inhibition ([3]; parasite line B) -29.8% | Potency (CP192) | Potency (CP315) | Potency (Dd2) | Potency (ECU) | Potency (FAB9) | Potency (PC49)

CCN(CC)CCOCCOC(=O)C(CC)(CC)c1ccccc1 (tested in a mixture with another compound)
active: Potency (CP203) 4.26 µM | Potency (Dd2) 0.891 µM
inactive: Potency [1] | Potency [2] | Potency (CP192) | Potency (CP262) | Potency (CP315) | Potency (ECU) | Potency (FAB9)

C=CCN1c2ccccc2[C@]23C[C@@H](C(=O)OC)N(S(=O)(=O)c4ccc(C(F)(F)F)cc4)C2=NC(C(=O)OC)=C(C(=O)OC)[C@H]13
inactive: Potency [4]

CC#CCN1c2ccccc2[C@]23C[C@@H](C(=O)OC)N(S(=O)(=O)c4ccc(C)cc4)C2=NC(C(=O)OC)=C(C(=O)OC)[C@H]13
active: Potency [5] 1.69 µM
inactive: Potency [4]

CC#CCN1c2ccccc2[C@]23C[C@@H](C(=O)OC)N(S(=O)(=O)c4ccc5c(c4)OCCN5C)C2=NC(C(=O)OC)=C(C(=O)OC)[C@H]13
inactive: Potency [4]

COC(=O)C1=C(C(=O)OC)[C@@H]2N(C)c3ccccc3[C@@]23C[C@@H](C(=O)OC)N(S(=O)(=O)c2ccc([N+](=O)[O-])cc2)C3=N1
inactive: Potency [4]
active: Potency [5] 1.69 µM

Nc1ccccc1C(=O)C=Cc1ccccc1
inactive: Potency [4] | Potency [5]

C=C1CC2C3C=C(C)C4=CC(=O)CCC4(C)C3CCC2(C)[C@@]1(OC(C)=O)C(C)=O (stereo partly specified)
inactive: Potency [1] | Potency [2] | activity, negative = inhibition ([3]; parasite line B) -26.9% | Potency (CP192) | Potency (CP329) | Potency (Dd2) | Potency (ECU) | Potency (FAB9) | Potency (PC49)

O=C(NC(CO)C(O)c1ccc([N+](=O)[O-])cc1)C(Cl)Cl (stereo unspecified)
inactive: Potency [1] | Potency [2] | Potency (CP201) | Potency (CP203) | Potency (CP315) | Potency (ECU) | Potency (FAB9) | Potency (PC49)
active: Potency (CP269) 3.01 µM | Potency (CP325) 6.01 µM | Potency (Dd2) 8.91 µM

CC#CCN1c2ccccc2[C@]23C[C@@H](C(=O)OC)N(C(=O)C4CCC4)C2=NC(C(=O)OC)=C(C(=O)OC)[C@H]13
inactive: Potency [4]

C=C1CC[C@H](O)C/C1=C/C=C1\CCC[C@]2(C)[C@@H]([C@H](C)CC[C@@H](O)C(C)(C)O)CC[C@@H]12
inactive: Potency [1] | Potency [2] | Potency (CP192) | Potency (CP201) | Potency (CP203) | Potency (CP211) | Potency (CP262) | Potency (CP269) | Potency (CP315) | Potency (CP325) | Potency (CP329) | Potency (FAB9) | Potency (PC49)
active: Potency (ECU) 10 µM
